Here are results for 34 molecules from PubChem BioAssay (NCATS).

Inconclusive results are not listed. Entries that show only a call come without a potency. A number with no mark means an inactive call. Active and inactive are the calls of the source. Calls follow the shape of the dose curve; as a rule, active = well fitted inhibition curve with a large enough effect; inconclusive = small, poorly fitted or top-dose-only effect; inactive = flat fitted curve, though single readings scatter.
Potency is read from the fitted curve at half-maximal effect.

The subject of one experiment is MCC-26. Description: qHTS assay to identify novel small-molecules to repurpose for Merkel cell carcinoma treatment (AID 1296009). Also: nearly all actives have a fitted effect of over 60% in size. The conditions noted are these: MCC and control cell lines, CellTiter-Glo viability, 72 h; series mostly up to 46 µM. The method, boiled down:
(§1)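 Luminescence from CellTiter-Glo, read 10 min after addition at room temperature, reported viability following a 72 hr, 37 degree celsius treatment with NPC or MIPE compounds in titration; values normalized to plate controls.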
A general note: In qHTS, concentration-response curves come from the screen itself.
Regarding `CC(=O)Oc1ccc(C)cc1`, the Potency result was “inactive”.
Same read-out and setting: under `CC(C)(C)NC[C@H](O)COc1nsnc1N1CCOCC1` stands “inactive”; under `Cc1ncc(CO)c(C=O)c1O`, “inactive”.
On the same count and under the same terms, under `CN(C)CCN1C(=O)c2ccccc2N(C)c2ccccc21` stands “inactive”; under `COc1cc(C)nc(-n2nc(C)cc2OC)n1`, “inactive”; under `O=C1C(O)=C(O)C(=O)C(O)=C1O`, “inactive”.
The same measure, in the same setting: under `CCCCCCCCCCCCSCCOCCO` stands “inactive”; under `COc1ccc(C(=O)c2ccccc2)c(O)c1`, “inactive”; under `OC[C@H]1O[C@@H]2O[C@H]3[C@H](O)[C@@H](O)[C@@H](O[C@H]4[C@H](O)[C@@H](O)[C@@H](O[C@H]5[C@H](O)[C@@H](O)[C@@H](O[C@H]6[C@H](O)[C@@H](O)[C@@H](O[C@H]7[C@H](O)[C@@H](O)[C@@H](O[C@H]8[C@H](O)[C@@H](O)[C@@H](O[C@H]1[C@H](O)[C@H]2O)O[C@@H]8CO)O[C@@H]7CO)O[C@@H]6CO)O[C@@H]5CO)O[C@@H]4CO)O[C@@H]3CO`, “inactive”.
On to `C#C[C@]1(OC(C)=O)CC[C@H]2[C@@H]3CCC4=C/C(=N/O)CC[C@@H]4[C@H]3CC[C@@]21CC`, for which the Potency entry is “inactive”.
Still for that read-out and setting: under `CCOC(=O)c1c(N)sc2c1CCN(Cc1ccccc1)C2` stands “inactive”; under `CCCCCCCC/C=C\CCCCCCCCN`, “inactive”; under `N#CCC(=O)NN`, “inactive”.
Still for that read-out and setting: for `C#C[C@]1(O)CC[C@H]2[C@@H]3CCC4=CC(=O)CC[C@@H]4[C@H]3CC[C@@]21CC` the value was “inactive”; for `CN1CCC(OC(c2ccccc2)c2ccccc2)CC1`, “inactive”.
As to `CCN[C@@H]1C[C@H](N)[C@@H](OC2OC(CN)=CCC2N)[C@H](O)[C@H]1O[C@H]1OC[C@](C)(O)[C@H](NC)[C@H]1O` (stereo not given in full), the activity change, negative = cytotoxicity is 2.75% [at 0.597 µM].
Consider `O=C(c1ccc(F)cc1)C1CCN(CCn2c(=S)[nH]c3ccccc3c2=O)CC1`, for which the Potency entry is “inactive”.
Same read-out and setting: under `CC(=O)N[C@@H](CCC(=O)O)C(=O)O` stands “inactive”; under `CCCc1ncc(C[n+]2ccccc2C)c(N)n1`, “inactive”; under `COc1cc(O)c(C(=O)c2ccccc2)cc1S(=O)(=O)O`, “inactive”.
The same measure, in the same setting: under `CCN(CC)CCOC(=O)C1(c2ccccc2)CCCC1` stands “inactive”; under `CCC(Cc1c(I)cc(I)c(N)c1I)C(=O)O` (stereo not given), “inactive”; under `OC[C@H]1O[C@@H](Oc2ccc(O)cc2)[C@H](O)[C@@H](O)[C@@H]1O`, “inactive”.
Still for that read-out and setting: for `Cc1cccc(C)c1NC(=O)CN1CCCCCC1` the value was “inactive”.
With `Nc1ccc(S(=O)(=O)NCc2ccccc2)cc1`, the Potency entry is “inactive”.
As for `CN1CCc2cccc3c2[C@H]1Cc1ccc(O)c(O)c1-3`, the Potency result was “inactive”.
In the case of `CCN(CC)CCOc1ccc2c(c1)C(=O)c1cc(OCCN(CC)CC)ccc1-2`, the Potency result is “inactive”.
The same measure, in the same setting: for `CCc1oc2ccccc2c1C(=O)c1cc(I)c(O)c(I)c1` the value was “inactive”; for `CCCCCN=C(N)N/N=C/c1c[nH]c2ccc(OC)cc12`, 23.7 µM (active); for `O=C(O)CCNC(=O)c1ccccc1`, “inactive”.
As for `CCCCC(CC)COC(=O)/C=C/c1ccc(OC)cc1` (stereo not given), the Potency entry was “inactive”.
The same measure, in the same setting: under `COc1cc(NS(=O)(=O)c2ccc(N)cc2)ncn1` stands “inactive”; under `C[C@]12CCC(=O)C=C1C=C[C@@H]1[C@@H]2CC[C@@]2(C)[C@H]1CC[C@@]21CCC(=O)O1`, “inactive”.
Same read-out and setting: under `C=C[C@@]1(C)CC(=O)[C@]2(O)[C@@]3(C)[C@@H](O)CCC(C)(C)[C@@H]3[C@H](O)[C@H](OC(C)=O)[C@@]2(C)O1` stands “inactive”.

A further experiment concerns MKL-1. The experiment is described as above. The conditions noted are these: MCC and control cell lines, CellTiter-Glo viability, 72 h; series mostly up to 46 µM. The procedure, abridged: as §1
A general note: ATP-based viability assays read luminescence as a measure of living cells.
As for `CC(=O)Oc1ccc(C)cc1`, the Potency result was “inactive”.
The same measure, in the same setting: under `CC(C)(C)NC[C@H](O)COc1nsnc1N1CCOCC1` stands “inactive”; under `Cc1ncc(CO)c(C=O)c1O`, “inactive”; under `CN(C)CCN1C(=O)c2ccccc2N(C)c2ccccc21`, “inactive”.
The same measure, in the same setting: for `COc1cc(C)nc(-n2nc(C)cc2OC)n1` the value was “inactive”; for `O=C1C(O)=C(O)C(=O)C(O)=C1O`, “inactive”; for `COc1ccc(C(=O)c2ccccc2)c(O)c1`, “inactive”.
Consider `OC[C@H]1O[C@@H]2O[C@H]3[C@H](O)[C@@H](O)[C@@H](O[C@H]4[C@H](O)[C@@H](O)[C@@H](O[C@H]5[C@H](O)[C@@H](O)[C@@H](O[C@H]6[C@H](O)[C@@H](O)[C@@H](O[C@H]7[C@H](O)[C@@H](O)[C@@H](O[C@H]8[C@H](O)[C@@H](O)[C@@H](O[C@H]1[C@H](O)[C@H]2O)O[C@@H]8CO)O[C@@H]7CO)O[C@@H]6CO)O[C@@H]5CO)O[C@@H]4CO)O[C@@H]3CO`, for which the Potency entry is “inactive”.
Same read-out and setting: under `CCCCCCCC/C=C\CCCCCCCCN` stands “inactive”; under `N#CCC(=O)NN`, “inactive”; under `C#C[C@]1(O)CC[C@H]2[C@@H]3CCC4=CC(=O)CC[C@@H]4[C@H]3CC[C@@]21CC`, “inactive”.
On to `CN1CCC(OC(c2ccccc2)c2ccccc2)CC1`, for which the Potency entry is “inactive”.
Regarding `CCN[C@@H]1C[C@H](N)[C@@H](OC2OC(CN)=CCC2N)[C@H](O)[C@H]1O[C@H]1OC[C@](C)(O)[C@H](NC)[C@H]1O` (stereo not given in full), the activity change, negative = cytotoxicity was 9.5% [at 0.597 µM].
Turning to `O=C(c1ccc(F)cc1)C1CCN(CCn2c(=S)[nH]c3ccccc3c2=O)CC1`, the Potency result was “inactive”.
On the same count and under the same terms, under `CC(=O)N[C@@H](CCC(=O)O)C(=O)O` stands “inactive”; under `CCCc1ncc(C[n+]2ccccc2C)c(N)n1`, “inactive”; under `COc1cc(O)c(C(=O)c2ccccc2)cc1S(=O)(=O)O`, “inactive”.
Still for that read-out and setting: under `CCN(CC)CCOC(=O)C1(c2ccccc2)CCCC1` stands “inactive”.
On the same count and under the same terms, under `CCC(Cc1c(I)cc(I)c(N)c1I)C(=O)O` (stereo not given) stands “inactive”; under `OC[C@H]1O[C@@H](Oc2ccc(O)cc2)[C@H](O)[C@@H](O)[C@@H]1O`, “inactive”.
With `Cc1cccc(C)c1NC(=O)CN1CCCCCC1`, the Potency result is “inactive”.
With `Nc1ccc(S(=O)(=O)NCc2ccccc2)cc1`, the Potency entry is “inactive”.
Same read-out and setting: for `CN1CCc2cccc3c2[C@H]1Cc1ccc(O)c(O)c1-3` the value was 1.33 µM (active); for `CCN(CC)CCOc1ccc2c(c1)C(=O)c1cc(OCCN(CC)CC)ccc1-2`, 13.3 µM (active); for `CCc1oc2ccccc2c1C(=O)c1cc(I)c(O)c(I)c1`, “inactive”.
For the molecule `CCCCCN=C(N)N/N=C/c1c[nH]c2ccc(OC)cc12`, the Potency entry was “inactive”.
Still for that read-out and setting: under `O=C(O)CCNC(=O)c1ccccc1` stands “inactive”.
Same read-out and setting: for `CCCCC(CC)COC(=O)/C=C/c1ccc(OC)cc1` (stereo not given) the value was “inactive”; for `COc1cc(NS(=O)(=O)c2ccc(N)cc2)ncn1`, “inactive”; for `C[C@]12CCC(=O)C=C1C=C[C@@H]1[C@@H]2CC[C@@]2(C)[C@H]1CC[C@@]21CCC(=O)O1`, “inactive”.
`C=C[C@@]1(C)CC(=O)[C@]2(O)[C@@]3(C)[C@@H](O)CCC(C)(C)[C@@H]3[C@H](O)[C@H](OC(C)=O)[C@@]2(C)O1`: the Potency result was “inactive”.
